Results taken from PubChem BioAssay (NCI).
The panel holds about 83,000 compounds, 20% with a hit somewhere; the sample as a whole holds those more often.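 A percent growth of 40 corresponds to 60% growth inhibition; 0 means no net growth; -100 means all cells died. Active threshold: below 10.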 The source made the active and inactive calls.

Assays:
Test in all cases: NCI-60 one-dose screen, 48 h (100 = growth as untreated, 0 = no growth, -100 = all killed)
Conditions in all cases: 10 µM
BT-549 breast = test system: BT-549 breast
MDA-MB-435 melanoma = test system: MDA-MB-435 melanoma
SW-620 colon = test system: SW-620 colon
MCF7 breast = test system: MCF7 breast
HCT-116 colon = test system: HCT-116 colon
HCC-2998 colon = test system: HCC-2998 colon
KM12 colon = test system: KM12 colon

Measured: growth

CN1CCC2(CC1)NC(=O)c1c(c3ccc(Cl)c(Cl)c3n1C)C2C#N (stereo not given)
active: HCC-2998 colon -1.84%
inactive: BT-549 breast 84.9% | MDA-MB-435 melanoma 49.2% | SW-620 colon 83.9% | MCF7 breast 28.5% | HCT-116 colon 43% | KM12 colon 106%

CC(=O)N1N=C(c2ccc(Cl)cc2)CC1c1sc(Cl)nc1Cl (stereo not given)
inactive: BT-549 breast 89.9% | MDA-MB-435 melanoma 89.2% | SW-620 colon 102% | MCF7 breast 85.9% | HCT-116 colon 75.9% | HCC-2998 colon 94.8% | KM12 colon 93.5%

CSc1nc(=O)n(Cc2ccc(F)cc2)c(=O)n1Cc1ccc(C)cc1
inactive: BT-549 breast 103% | MDA-MB-435 melanoma 117% | SW-620 colon 115% | MCF7 breast 91.1% | HCT-116 colon 97.5% | HCC-2998 colon 95.5% | KM12 colon 96.4%

COc1cc2cc3c(nc2cc1OC)CCN3Cc1ccc(NC(=O)c2ccc(Cl)c(C(F)(F)F)c2)cc1
inactive: BT-549 breast 112% | MDA-MB-435 melanoma 95.6% | SW-620 colon 114% | MCF7 breast 15% | HCT-116 colon 93.4% | HCC-2998 colon 91.2% | KM12 colon 109%

COc1ccc(-c2nn(-c3cccc(NC(=O)c4cccc(C(F)(F)F)c4)c3)cc2-c2ccncc2)cc1Cl
active: MDA-MB-435 melanoma -67.9% | MCF7 breast 9.92%
inactive: BT-549 breast 35% | SW-620 colon 36% | HCT-116 colon 14.5% | HCC-2998 colon 33.6% | KM12 colon 15.4%

c1ccc([C@H]2CN3CCSC3=N2)cc1
inactive: BT-549 breast 102% | MDA-MB-435 melanoma 101% | SW-620 colon 98.6% | MCF7 breast 94.4% | HCT-116 colon 110% | HCC-2998 colon 119% | KM12 colon 109%

CCN1CCN(c2nc3ccccc3c3c(=O)c4ccccc4sc23)CC1
inactive: BT-549 breast 69% | MDA-MB-435 melanoma 47.9% | SW-620 colon 24% | MCF7 breast 28.3% | HCT-116 colon 27.5% | HCC-2998 colon 57.2% | KM12 colon 36.1%

CSC1=NCCCC1
inactive: BT-549 breast 108% | MDA-MB-435 melanoma 108% | SW-620 colon 114% | MCF7 breast 97.8% | HCT-116 colon 109% | HCC-2998 colon 115% | KM12 colon 113%

O=C(C[P+](c1ccccc1)(c1ccccc1)c1ccccc1)C[P+](c1ccccc1)(c1ccccc1)c1ccccc1
active: BT-549 breast -89.2% | MDA-MB-435 melanoma -80.6% | SW-620 colon -71.9% | MCF7 breast -69.8% | HCT-116 colon -93.3% | HCC-2998 colon -83.9% | KM12 colon -75.5%

COc1ccc(Nc2ccnc(NCCNc3ccnc4cc(Cl)ccc34)n2)cc1
inactive: BT-549 breast 61% | SW-620 colon 36.4% | MCF7 breast 14.3% | HCC-2998 colon 41.1% | KM12 colon 62.2%
active: MDA-MB-435 melanoma -39.1% | HCT-116 colon 3.11%

ClC(Cl)(Cl)c1nc2nccnc2[nH]1
inactive: BT-549 breast 103% | MDA-MB-435 melanoma 102% | SW-620 colon 107% | MCF7 breast 94.1% | HCT-116 colon 103% | HCC-2998 colon 122% | KM12 colon 106%

COc1ccc(-c2nc3sc(-c4ccc(OC)cc4)c(-c4ccc(OC)cc4)n3c2/C=C/c2ccc(C(C)C)cc2)cc1
inactive: BT-549 breast 98.6% | MDA-MB-435 melanoma 98.7% | SW-620 colon 99.7% | MCF7 breast 90.4% | HCT-116 colon 94.4% | HCC-2998 colon 111% | KM12 colon 102%

Cn1c([N+](=O)[O-])cnc1/C=C1\Oc2ccccc2C1=O
active: BT-549 breast -28.6% | MDA-MB-435 melanoma -86.8% | SW-620 colon -36.3% | MCF7 breast 1.82% | HCT-116 colon 1.88% | HCC-2998 colon -73.6% | KM12 colon -17.4%

COc1ccc(-c2cc(-c3ccc(N(C)C)cc3)c(C#N)c(N3CCCC3)n2)cc1
inactive: BT-549 breast 74.4% | MDA-MB-435 melanoma 90.4% | SW-620 colon 94.4% | MCF7 breast 103% | HCT-116 colon 67.7% | HCC-2998 colon 83.6% | KM12 colon 95.4%

CC1(C)OC2=C(CC1Br)C(=O)C(=O)c1ccccc12 (stereo not given)
active: BT-549 breast -99.2% | MDA-MB-435 melanoma -87.4% | SW-620 colon -81.5% | MCF7 breast -66.3% | HCT-116 colon -57% | HCC-2998 colon -19.7% | KM12 colon -93%

CCN(CC)CCC(=O)Nc1cccc2c1C(=O)c1c(c(O)c3ccccc3c1O)C2=O
inactive: BT-549 breast 68.8% | MDA-MB-435 melanoma 91.6% | SW-620 colon 43.8% | MCF7 breast 30.3% | HCT-116 colon 44.9% | HCC-2998 colon 80.9% | KM12 colon 56.9%

COc1ccc(CN2CCC(N3CCCC3=O)c3cc(Cl)ccc32)cc1 (stereo not given)
inactive: BT-549 breast 67.6% | MDA-MB-435 melanoma 119% | SW-620 colon 102% | MCF7 breast 100% | HCT-116 colon 96.8% | HCC-2998 colon 105% | KM12 colon 103%

CCN1CCCC1CNC(=O)c1ncc(-c2ccc(C(F)(F)F)cc2)c(NC2CCCCCC2)n1 (stereo not given)
inactive: BT-549 breast 99.2% | MDA-MB-435 melanoma 72.6% | SW-620 colon 96.2% | MCF7 breast 43.6% | HCT-116 colon 54.9% | HCC-2998 colon 72.4% | KM12 colon 75.3%

COc1ccc2c(c1)C(=O)c1c-2c(OCCN(C)C)nc2cc(OC)c(OC)cc12
inactive: BT-549 breast 89.9% | MDA-MB-435 melanoma 56.8% | SW-620 colon 38.6% | MCF7 breast 28.9% | HCT-116 colon 30% | HCC-2998 colon 63.2% | KM12 colon 54.1%

COc1ccc2c(c1)sc1nc(-c3ccccc3)c(-c3ccc(O)c(OC)c3)n12
active: MDA-MB-435 melanoma -24.6%
inactive: BT-549 breast 68.2% | SW-620 colon 39.9% | MCF7 breast 93.4% | HCT-116 colon 33.2% | HCC-2998 colon 42.5% | KM12 colon 37.1%

COc1ccc(OC)c(/C=C/c2nnc(Nc3ccc(Cl)cc3)o2)c1
inactive: BT-549 breast 97.4% | MDA-MB-435 melanoma 69.8% | SW-620 colon 66.7% | MCF7 breast 74.5% | HCT-116 colon 21.9% | HCC-2998 colon 55.4% | KM12 colon 86.5%

CCCCCCCCCCCCCC[n+]1ccc(C(N)=O)cc1
active: BT-549 breast -50.9% | MDA-MB-435 melanoma 8.53% | SW-620 colon 7.11% | HCT-116 colon 6.07% | HCC-2998 colon 6.43% | KM12 colon -87.2%
inactive: MCF7 breast 22.8%

COc1cc(NC(=O)c2sc3nc4c(cc3c2N)C(O)CCC4)cc(OC)c1 (stereo not given)
inactive: BT-549 breast 100% | SW-620 colon 66.1% | MCF7 breast 50.7% | HCT-116 colon 84.2% | HCC-2998 colon 78.9% | KM12 colon 69.5%
active: MDA-MB-435 melanoma 8.37%

O=C(Nc1ccc(CN2CCc3nc4cc(O)c(O)cc4cc32)cc1)c1ccc(Cl)c(Cl)c1
inactive: BT-549 breast 101% | MDA-MB-435 melanoma 100% | SW-620 colon 97.2% | MCF7 breast 93.7% | HCT-116 colon 100% | HCC-2998 colon 112% | KM12 colon 99.9%

COc1cc(-c2cc(C(=O)N3CCN(C(=O)c4ccccc4NCc4ccco4)CC3)nc3cc(-c4ccccc4)nn23)cc(OC)c1OC
inactive: BT-549 breast 35.6% | SW-620 colon 14.2% | MCF7 breast 16.3% | HCT-116 colon 20% | HCC-2998 colon 66.3% | KM12 colon 13.1%
active: MDA-MB-435 melanoma -34.6%

COc1ccc(-c2nn(-c3cccc(NC(=O)Nc4cccc(C(F)(F)F)c4)c3)cc2-c2ccncc2)cc1Cl
active: BT-549 breast 8.32% | MDA-MB-435 melanoma -35.8% | MCF7 breast 5.79% | HCT-116 colon 9.6% | KM12 colon 0.879%
inactive: SW-620 colon 17.4% | HCC-2998 colon 30.5%

Clc1ccc2c(NCCCNc3nccc(Nc4ccc(Br)cc4)n3)ccnc2c1
active: BT-549 breast 4.45% | MDA-MB-435 melanoma -88.3% | SW-620 colon -74.4% | MCF7 breast -98.8% | HCT-116 colon -97.5% | HCC-2998 colon -91.4% | KM12 colon -48.6%

COc1ccc(-c2nc3ccccn3c2-c2nnc(-c3cc(OC)c(OC)c(OC)c3)o2)cc1
inactive: BT-549 breast 42.7% | MDA-MB-435 melanoma 96.2% | SW-620 colon 74.9% | MCF7 breast 63.4% | HCT-116 colon 32.1% | HCC-2998 colon 85.4% | KM12 colon 65%

Cc1cccc2c(NCCN(C)C)c3cccc(C(=O)NCCN(C)C)c3nc12
active: MDA-MB-435 melanoma 8.12% | SW-620 colon 4.11% | MCF7 breast 2.67% | HCT-116 colon 8.86% | HCC-2998 colon -22.8% | KM12 colon -27.6%
inactive: BT-549 breast 18.2%

COc1cc(Cl)cc(-c2nn(-c3cccc(NC(=O)c4ccc(Cl)c(Cl)c4)c3)cc2-c2ccncc2)c1
inactive: BT-549 breast 85.2% | MDA-MB-435 melanoma 80.7% | SW-620 colon 84.2% | MCF7 breast 57.7% | HCT-116 colon 44.1% | HCC-2998 colon 77.8% | KM12 colon 62.3%

COc1cc(C(=O)N2CCN(c3ccccc3OC)CC2)c(N)cc1OCCCN1CCN(c2ccccc2OC)CC1
inactive: BT-549 breast 94.4% | MDA-MB-435 melanoma 101% | SW-620 colon 90.6% | MCF7 breast 96% | HCT-116 colon 81.9% | HCC-2998 colon 101% | KM12 colon 88.4%

Cc1cccc2c1O/C(=C\c1ccc([N+](=O)[O-])o1)C2=O
active: BT-549 breast -68.5% | MDA-MB-435 melanoma -53.2% | SW-620 colon -68% | MCF7 breast -39.7% | HCT-116 colon -53.2% | HCC-2998 colon -67.4% | KM12 colon -34.2%

Cn1c(N)c(N=Nc2ccc(S(=O)(=O)Nc3nccs3)cc2)c(=O)n(C)c1=O
inactive: BT-549 breast 97.9% | MDA-MB-435 melanoma 101% | SW-620 colon 99% | MCF7 breast 101% | HCT-116 colon 109% | HCC-2998 colon 95.9% | KM12 colon 104%

CCN1Cc2c(/C=C/c3ccccc3)nc3ccc(OC)cc3c2N(c2cccc(Cl)c2)C1
inactive: BT-549 breast 95.2% | MDA-MB-435 melanoma 76.1% | SW-620 colon 67.4% | MCF7 breast 78.5% | HCT-116 colon 45.8% | HCC-2998 colon 86% | KM12 colon 94.2%

Cc1ccc(NC(=O)Nc2cccnc2)cc1NC(=O)Nc1cccnc1
inactive: BT-549 breast 98.1% | MDA-MB-435 melanoma 73.9% | SW-620 colon 108% | MCF7 breast 81% | HCT-116 colon 90.2% | HCC-2998 colon 87.7% | KM12 colon 87.2%
